Assay results from the supplement of paper PMC6555819.

Assays:
Test in all cases: PBM binding z-score (relative to random genomic background probes); higher = stronger binding; sequences stand for … in GC…GCGATTGACAGCGTAGAATGAAGG
[1] = test system: FXR:RXRa (NR concentration 270 nM, RXRa partner concentration 90 nM)
In short: (§1)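 The probes on custom Agilent 4×180K protein-binding microarrays were double-stranded, with 34-nt variable regions bearing direct-repeat seeds, single-nucleotide variants, half-site ablations and random human genomic background sequences. Incubation lasted 1 h with ligand-free nuclear receptor dimers in PBS pH 7.4, 2% milk, 0.02% Triton X-100, 1 mM DTT, 0.2 mg/mL BSA and 0.4 mg/ml salmon testes DNA. Antibodies against each partner (one per run) detected bound dimers, and fluorescence scans were regression-normalized. Binding z-scores take the random background probes as reference.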

[2] = test system: LXRa:RXRa (NR concentration 270 nM, RXRa partner concentration 90 nM)
In short: as §1

[3] = test system: LXRa homodimer (NR concentration 270 nM)
In short: as §1

[4] = test system: LXRb:RXRa (NR concentration 270 nM, RXRa partner concentration 90 nM)
In short: as §1

[5] = test system: LXRb homodimer (NR concentration 270 nM)
In short: as §1

[6] = test system: PPARa:RXRa (NR concentration 270 nM, RXRa partner concentration 90 nM)
In short: as §1

[7] = test system: PPARg:RXRa (NR concentration 180 nM, RXRa partner concentration 90 nM)
In short: as §1

[8] = test system: PPARg:RXRa 270nM:90nM, anti-RXR (NR concentration 270 nM, RXRa partner concentration 90 nM)
In short: as §1

[9] = test system: PPARg:RXRa 30nM:10nM, anti-RXR (NR concentration 30 nM, RXRa partner concentration 10 nM)
In short: as §1

[10] = test system: PPARg:RXRa 90nM:30nM, anti-RXR (NR concentration 90 nM, RXRa partner concentration 30 nM)
In short: as §1

[11] = test system: PPARg:RXRa DBDmut IVT, anti-RXR (DBD mutation: RXRa K156A/R161A, NR concentration 270 nM, RXRa partner concentration 90 nM)
In short: as §1

[12] = test system: PPARg:RXRa IVT, anti-PPARg (NR concentration 270 nM, RXRa partner concentration 90 nM)
In short: as §1

[13] = test system: PPARg DBDmut:RXRa IVT, anti-PPARg (DBD mutation: PPARg1 K132A/R137A, NR concentration 270 nM, RXRa partner concentration 90 nM)
In short: as §1

[14] = test system: PPARg DBDmut IVT, anti-PPARg (DBD mutation: PPARg1 K132A/R137A, NR concentration 270 nM)
In short: as §1

[15] = test system: PPARg homodimer (NR concentration 180 nM)
In short: as §1

[16] = test system: PXR:RXRa (NR concentration 270 nM, RXRa partner concentration 90 nM)
In short: as §1

[17] = test system: PXR homodimer (NR concentration 270 nM)
In short: as §1

[18] = test system: RARa:RXR (NR concentration 270 nM, RXRa partner concentration 90 nM)
In short: as §1

[19] = test system: RARa homodimer (NR concentration 270 nM)
In short: as §1

[20] = test system: RARb:RXRa (NR concentration 270 nM, RXRa partner concentration 90 nM)
In short: as §1

Sequence	PBM binding z-score [1]	PBM binding z-score [2]	PBM binding z-score [3]	PBM binding z-score [4]	PBM binding z-score [5]	PBM binding z-score [6]	PBM binding z-score [7]	PBM binding z-score [8]	PBM binding z-score [9]	PBM binding z-score [10]	PBM binding z-score [11]	PBM binding z-score [12]	PBM binding z-score [13]	PBM binding z-score [14]	PBM binding z-score [15]	PBM binding z-score [16]	PBM binding z-score [17]	PBM binding z-score [18]	PBM binding z-score [19]	PBM binding z-score [20]
TCTTGTAGATGAATAGAGGTTAAGAAAGTGCGCT	1.46	3.5	0.638	1.98	0.559	1.93	0.366	2.17	3.31	2.67	2.5	1.18	0.58	0.95	0.765	3.01	0.505	1.86	1.12	1.01
CGAACTCGGTCAGAACAGGACAGTGAAGGATGAT	0.127	0.0151	0.0405	-0.32	-0.669	0.415	0.904	0.142	0.197	0.033	1.72	1.11	-0.0702	0.48	0.274	-0.108	-0.225	0.713	-0.378	1.55
AGAACGAGGGCTATGAGTTGATAGCACGGGTGGC	-0.355	-0.47	-0.658	-0.828	-0.486	-0.335	0.792	0.00243	-0.297	0.151	0.434	-0.14	-0.172	-1.35	-0.607	-0.351	0.0434	-0.584	0.201	-0.0296
ATATGTAGGTTAGCTGGGGTCATTCAGACTAGGC	4.38	5.95	3.02	4.75	0.992	5.13	5.66	5.12	2.67	4.46	6.68	6.23	2.15	1.68	2.64	6.34	4.08	5.73	1.52	2.96
AATACAGGGTCATCATAGGCCAGAGTACGCACAG	6.85	6.83	2.28	4.77	1.57	5.63	6.31	5.66	2.51	4.41	2.62	3.98	1.5	0.916	1.8	4.42	1.01	4.65	1.25	4.25
CCTCCAAGGTCAATGCTAGGTCAGTGAAAGCATT	6.43	5.53	2.29	4.51	1.02	5.22	3.95	4.93	1.2	3.28	3.02	3.34	-0.0903	-0.621	4.19	4.52	1.09	5.43	1.36	5.22
CAAACTTGGTCAAGGTCAAAGTCGGTTTGTGCCA	4.61	4.38	2.94	3.8	0.689	4.46	2.73	3.77	1	2.73	2.24	3.79	0.249	1.03	1.86	4.45	1.54	4.15	0.201	4.12
CGAACTAGGGCATTGACAGGACAGTGAATAGTAA	0.151	0.0251	0.031	-0.0451	-0.654	2.23	3.32	2.68	0.522	1.83	6.82	6.53	1.42	0.993	0.464	-0.229	-0.0482	-0.297	0.262	1.14
ACTATTTGTTGAGACGAGGGCAACCGATAGGTTG	0.374	0.535	0.28	0.453	0.762	0.255	0.623	0.216	0.23	0.0132	0.443	0.881	1.52	1.09	0.629	0.581	0.979	0.391	0.779	1.07
CAAACTAGGTCACCGGAAGGTAAAAGTCCGCATG	4.56	3.72	0.573	2.66	0.507	5.39	9.08	7.23	5.39	7.11	8.41	8.97	5.23	6.11	4.02	2.47	0.103	3.44	0.872	4.32
GCTCGGAGGACGAGGTCAGAGCTTTGTCCGTAGA	1.88	1.6	-0.0578	1.38	-1.38	2.9	0.449	1.04	-0.495	0.269	-0.0575	0.506	-0.927	-1.57	0.162	2.57	0.107	2.7	-1.37	2.92
CCTAGCAGGCCATTCTGGGTCACTCAAGGCTTGA	2.69	4.53	0.0938	2.17	-0.726	2.61	0.687	1.16	-0.704	0.4	3.36	3.51	-0.645	-1.57	0.115	1.61	-0.27	1.71	-0.611	1.75
GCGACTGGGACAAAGCAGGTTACCATAAGGTTGG	-0.198	-0.314	-0.305	-0.479	-0.971	0.611	0.76	0.524	-0.332	-0.0419	2.44	1.83	-0.413	-1.3	0.0292	0.0506	-0.224	0.493	-0.37	0.0729
TAGCATAGGTCATTGGGCCAGTATAGTACGCATC	6.02	5.02	1.27	4.02	0.541	5.41	5.17	5.29	1.75	3.7	1.83	3.4	0.78	0.329	1.56	2.87	-0.00464	3.16	0.152	3.97
GGAACGAGGGCAAAGTTGAAAGCATCTGTCGACG	2.18	1.34	-0.458	1.26	-0.325	4.91	8.72	8.04	7.29	8.83	4.35	5.08	-0.45	-0.356	0.811	2.03	0.337	2.95	-0.362	2.7
CCTACTGGGCCAAAAAGGTCATTGCTGCCGATAA	3.75	4.36	3.33	4.21	0.236	4.7	3.04	4.09	1.5	3.64	4.17	4.29	0.288	-0.116	3.92	4.87	3.45	5.19	0.902	3.98
TCACACAGGTGAAGGTAACTCAGGTACGCAGTCG	0.851	2.02	-0.228	1	-0.466	1.32	1.14	1.81	2.94	2.66	2.55	1.69	0.51	-0.435	-0.0155	0.559	-0.0288	0.898	0.414	1.15
CCTCGGATGACAACAGGAGGTCAGAGCTGCCAGA	0.859	1.83	1.84	1.53	-0.0301	1.91	0.547	0.588	-0.476	0.0996	-0.191	-0.245	0.202	-0.797	1.63	1.72	0.385	2.22	1.58	2.02
TCATATAGGTGAACAGGTGAAAGTCCGTAAGTTA	1.35	1.14	0.444	1.22	0.00841	3.47	4.77	4.6	4.3	4.44	6.52	6.31	1.63	1.36	1.1	1	0.638	1.46	0.907	1.64
CAAACTAGGTCAGGGTCAAAGTCGGTTTGTGCCA	5.97	4.32	1.32	4.16	0.645	6.05	9	7.43	5.39	7.73	8.32	8.36	4.34	3.17	4.2	4.81	1.33	5.35	1.42	4.47
CCTGGTAGGTCATGGTCAGCTAATCTACAGTATG	3.94	3.15	0.527	2.3	0.0201	4.05	4.22	4.12	1.32	3.01	4.25	5.18	0.295	0.552	1.94	2.02	-0.0799	2.83	0.611	3.81
GCTTACGGGTTAAAGGTTATAGCATGAATAGAAT	4.76	4.09	0.422	4.17	0.397	5.9	8.86	7.5	6.81	8.18	1.96	4	0.8	1.12	1.78	4.18	0.49	6.08	1.07	2.31
ACTCGGAGGACAAAGGTCAGAGATACGCCAGTGA	4.21	4.08	1.83	3.54	0.52	4.69	7.66	6.85	6.73	7.24	0.715	3.35	0.221	-0.524	4.07	4.02	0.592	5.15	1.44	4.56
CCTAGCAGGCCAATGTGGGTCACTCAAGGCTTGA	0.735	1.67	-0.413	0.94	-1.16	3.33	1.94	2.65	0.359	1.74	4.05	4.91	-0.196	-1.11	0.296	1.24	-0.313	1.55	-0.725	1.54
TCTCGGAGGAAACGAAGGTCAGAGCTTTCCAGAG	0.418	0.556	-0.0873	1.02	-1.15	1.72	-0.151	1.19	1.74	1.39	0.867	-0.0763	-1.61	-1.24	0.766	0.848	-0.378	1.7	-0.763	2.03
CAAACTAGCTCAAGGTCAAAGTCGGTTTGTGCCA	4.51	5.18	5.93	4.13	1.45	4.17	1.21	2.95	0.947	2.05	1.26	1.78	-0.371	-0.234	2.07	4.39	2.66	4.08	0.525	3.88
CCAGACACGTGAAAGGTAACTCAGTCTGGTACGC	-0.513	-0.178	-0.428	0.0481	-0.283	0.287	0.636	0.0199	-0.466	-0.253	-0.261	-0.369	-0.212	-0.126	-0.0268	-0.338	-0.312	-0.206	0.0098	0.231
GTTTGTAGATCAAGGTTAAGAAAGACTAAGCTAA	0.943	1.64	0.556	0.954	0.547	1.84	1.93	2.88	1.48	2.65	1.8	1.93	1.34	0.524	1.43	0.822	1.11	1.21	2.12	1.24
